According to PubChem BioAssay (NCI):
About 83,000 compounds went through this panel and 20% of them were active in at least one assay; those are over-represented in the sample as a whole.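 The test compound was applied at a single concentration to cells in 96-well plates for 48 hours, and percent growth was recorded.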 The source made the active and inactive calls. Rule for the calls: active = growth percent below 10; inactive = the rest.

How the values were obtained:
Assay in all cases: NCI-60 one-dose screen, 48 h (100 = growth as untreated, 0 = no growth, -100 = all killed)
Conditions in all cases: 10 µM unless noted
DU-145 prostate = tested on: DU-145 prostate
K-562 leukemia = tested on: K-562 leukemia
MALME-3M melanoma = tested on: MALME-3M melanoma
MDA-MB-231 breast = tested on: MDA-MB-231 breast
RXF 393 renal = tested on: RXF 393 renal
SF-268 CNS = tested on: SF-268 CNS
SF-295 CNS = tested on: SF-295 CNS
SF-539 CNS = tested on: SF-539 CNS
UACC-257 melanoma = tested on: UACC-257 melanoma
M14 melanoma = tested on: M14 melanoma
HCT-15 colon = tested on: HCT-15 colon
HT29 colon = tested on: HT29 colon
SNB-75 CNS = tested on: SNB-75 CNS
SNB-19 CNS = tested on: SNB-19 CNS
U251 CNS = tested on: U251 CNS
PC-3 prostate = tested on: PC-3 prostate
SK-MEL-5 melanoma = tested on: SK-MEL-5 melanoma
UACC-62 melanoma = tested on: UACC-62 melanoma
LOX IMVI melanoma = tested on: LOX IMVI melanoma
SK-MEL-28 melanoma = tested on: SK-MEL-28 melanoma

Measured: growth

O=C(CC12CC3CC(CC(C3)C1)C2)NCCOCCOCCNC(=O)c1cc2c(o1)C(=O)c1ccccc1C2=O
active: DU-145 prostate -95.7% | K-562 leukemia 1.74% | MALME-3M melanoma -97.1% | MDA-MB-231 breast -9.38% | RXF 393 renal -92.3% | SF-268 CNS -16.4% | SF-295 CNS -94.2% | SF-539 CNS -96.1% | UACC-257 melanoma -95.3% | M14 melanoma -73.6% | HCT-15 colon -80.2% | HT29 colon 3.08% | SNB-75 CNS -99% | SNB-19 CNS -16.3% | U251 CNS -87.8% | PC-3 prostate 4.8% | SK-MEL-5 melanoma -97.5% | UACC-62 melanoma -94.9% | LOX IMVI melanoma -95.1% | SK-MEL-28 melanoma -73.5%

Cc1ccc(/C(=N\N=C(N)N)c2ccccc2)cc1
active: K-562 leukemia 0.175% | MDA-MB-231 breast 2.26% | SF-295 CNS 1.44% | SF-539 CNS -24.2% | M14 melanoma -43.5% | HCT-15 colon -4.22% | HT29 colon 3.12% | SNB-19 CNS 9.71% | SK-MEL-5 melanoma -13.4%
inactive: DU-145 prostate 10.4% | MALME-3M melanoma 61.8% | RXF 393 renal 10.4% | SF-268 CNS 36.1% | UACC-257 melanoma 59% | SNB-75 CNS 28.5% | U251 CNS 12.7% | PC-3 prostate 14.1% | UACC-62 melanoma 20.7% | LOX IMVI melanoma 28.3% | SK-MEL-28 melanoma 64.4%

Nc1ccc(S(=O)(=O)Nc2ccsc2-c2nc(-c3ccccc3)no2)cc1
inactive: DU-145 prostate 76.5% | K-562 leukemia 13.5% | MALME-3M melanoma 70.5% | MDA-MB-231 breast 61.8% | RXF 393 renal 83.3% | SF-268 CNS 67.2% | SF-295 CNS 69.8% | SF-539 CNS 75.6% | UACC-257 melanoma 67.2% | M14 melanoma 32.1% | HCT-15 colon 34.1% | HT29 colon 11.8% | SNB-75 CNS 54.8% | SNB-19 CNS 69.3% | U251 CNS 41.7% | PC-3 prostate 53.1% | SK-MEL-5 melanoma 65.9% | UACC-62 melanoma 50.7% | LOX IMVI melanoma 68% | SK-MEL-28 melanoma 71.2%

C=C1C(=O)O[C@H]2[C@H]1CC/C(Cn1cc(CNCCc3c[nH]c4ccccc34)nn1)=C\CC[C@@]1(C)O[C@@H]21
inactive: DU-145 prostate 104% | K-562 leukemia 32% | MALME-3M melanoma 76% | MDA-MB-231 breast 92.4% | RXF 393 renal 85.4% | SF-268 CNS 95.8% | SF-295 CNS 102% | SF-539 CNS 81.1% | UACC-257 melanoma 77.4% | M14 melanoma 84.3% | HCT-15 colon 102% | HT29 colon 61.2% | SNB-75 CNS 79.8% | SNB-19 CNS 98.3% | U251 CNS 92.8% | PC-3 prostate 94.1% | SK-MEL-5 melanoma 96.5% | UACC-62 melanoma 84.7% | LOX IMVI melanoma 94% | SK-MEL-28 melanoma 89%

CN(C)c1ccc(C#Cc2c(F)cccc2Cl)cc1
inactive: DU-145 prostate 101% | K-562 leukemia 95.5% | MALME-3M melanoma 93.4% | MDA-MB-231 breast 66.2% | RXF 393 renal 112% | SF-268 CNS 87.7% | SF-295 CNS 76.5% | SF-539 CNS 94.6% | UACC-257 melanoma 91.2% | M14 melanoma 100% | HCT-15 colon 78.4% | HT29 colon 73.7% | SNB-75 CNS 75% | SNB-19 CNS 111% | U251 CNS 89.1% | PC-3 prostate 70.5% | SK-MEL-5 melanoma 85.3% | UACC-62 melanoma 87.6% | LOX IMVI melanoma 81.3% | SK-MEL-28 melanoma 105%

Cc1nn(Cc2ccccc2)cc1C(=O)Nc1sc2c(c1C(N)=O)CCC(=O)C2
active: SF-539 CNS 9.16%
inactive: DU-145 prostate 67.6% | K-562 leukemia 10.5% | MALME-3M melanoma 27.6% | MDA-MB-231 breast 25% | RXF 393 renal 31.4% | SF-268 CNS 20.5% | SF-295 CNS 79.7% | UACC-257 melanoma 70.7% | M14 melanoma 16.7% | HCT-15 colon 13.6% | HT29 colon 13.1% | SNB-75 CNS 54.5% | SNB-19 CNS 63% | U251 CNS 23.2% | PC-3 prostate 15.6% | SK-MEL-5 melanoma 28.8% | UACC-62 melanoma 13.9% | LOX IMVI melanoma 17.2% | SK-MEL-28 melanoma 29.8%

CCC(C)NCc1ccccc1 (stereo not given)
inactive: DU-145 prostate 106% | K-562 leukemia 98.1% | MALME-3M melanoma 105% | MDA-MB-231 breast 96.4% | RXF 393 renal 99.3% | SF-268 CNS 98.9% | SF-295 CNS 98.9% | SF-539 CNS 102% | UACC-257 melanoma 103% | M14 melanoma 96.9% | HCT-15 colon 107% | HT29 colon 84.9% | SNB-75 CNS 95.9% | SNB-19 CNS 102% | U251 CNS 102% | PC-3 prostate 78.1% | SK-MEL-5 melanoma 106% | UACC-62 melanoma 95.3% | LOX IMVI melanoma 102% | SK-MEL-28 melanoma 112%

O=C1C(Cl)C(c2ccccc2Cl)N1n1cnnc1 (stereo not given)
inactive: DU-145 prostate 104% | K-562 leukemia 102% | MALME-3M melanoma 95.6% | MDA-MB-231 breast 94.8% | RXF 393 renal 98.6% | SF-268 CNS 102% | SF-295 CNS 100% | SF-539 CNS 85.3% | UACC-257 melanoma 91.5% | M14 melanoma 93.1% | HCT-15 colon 101% | HT29 colon 103% | SNB-75 CNS 74% | SNB-19 CNS 93% | U251 CNS 99.6% | PC-3 prostate 88% | SK-MEL-5 melanoma 97.3% | UACC-62 melanoma 94.7% | LOX IMVI melanoma 91.4% | SK-MEL-28 melanoma 96.4%

CN1CCN(c2ccc3nc(/N=C/c4ccc5sc(-c6ccc([N+](=O)[O-])cc6)nc5c4)sc3c2)CC1
inactive: DU-145 prostate 106% | K-562 leukemia 90.6% | MALME-3M melanoma 96.7% | MDA-MB-231 breast 112% | RXF 393 renal 129% | SF-268 CNS 111% | SF-295 CNS 96% | SF-539 CNS 93.4% | UACC-257 melanoma 101% | M14 melanoma 104% | HCT-15 colon 102% | HT29 colon 103% | SNB-75 CNS 106% | SNB-19 CNS 104% | U251 CNS 93.9% | PC-3 prostate 104% | SK-MEL-5 melanoma 90.6% | UACC-62 melanoma 104% | LOX IMVI melanoma 117% | SK-MEL-28 melanoma 107%

N#C/C=C(\c1ccc([N+](=O)[O-])cc1)n1nnc2cc(Cl)c(Cl)cc21
active: DU-145 prostate -21.2% | MDA-MB-231 breast 2.77% | RXF 393 renal 0.579% | SF-539 CNS -9.65% | HCT-15 colon -39.1% | HT29 colon 3.93% | PC-3 prostate -12.5% | UACC-62 melanoma 3.91% | LOX IMVI melanoma -79.9%
inactive: K-562 leukemia 13.9% | MALME-3M melanoma 40.7% | SF-268 CNS 20.3% | SF-295 CNS 14.1% | UACC-257 melanoma 45.6% | M14 melanoma 21.1% | SNB-75 CNS 18.1% | SNB-19 CNS 41.5% | U251 CNS 11.8% | SK-MEL-5 melanoma 38.5% | SK-MEL-28 melanoma 43.2%

CCCCCCCSc1ccc(C(=O)O)cc1
inactive: DU-145 prostate 119% | K-562 leukemia 105% | MALME-3M melanoma 111% | MDA-MB-231 breast 112% | RXF 393 renal 94.4% | SF-268 CNS 109% | SF-295 CNS 94.3% | SF-539 CNS 99.7% | UACC-257 melanoma 95.8% | M14 melanoma 113% | HCT-15 colon 111% | HT29 colon 112% | SNB-75 CNS 71.2% | SNB-19 CNS 95.4% | U251 CNS 95.1% | PC-3 prostate 99.9% | SK-MEL-5 melanoma 108% | UACC-62 melanoma 98.6% | LOX IMVI melanoma 103% | SK-MEL-28 melanoma 105%

Cc1nc(Nc2ccccn2)sc1C(=O)/C=C/c1ccc(Br)cc1
inactive: DU-145 prostate 66.7% | K-562 leukemia 13.3% | MALME-3M melanoma 77.1% | MDA-MB-231 breast 71.1% | RXF 393 renal 78.4% | SF-268 CNS 78.8% | SF-295 CNS 72.8% | SF-539 CNS 84.7% | UACC-257 melanoma 95.7% | M14 melanoma 80.7% | HCT-15 colon 30.4% | HT29 colon 25.9% | SNB-75 CNS 40.2% | SNB-19 CNS 69.2% | U251 CNS 59.8% | PC-3 prostate 56.3% | SK-MEL-5 melanoma 84.7% | UACC-62 melanoma 61.5% | LOX IMVI melanoma 32.2% | SK-MEL-28 melanoma 99.6%

COc1ccc(/C=C(\C#N)n2nnc3ccccc32)cc1
active: DU-145 prostate -5.07% | MDA-MB-231 breast -14.5% | RXF 393 renal -39.3% | SF-295 CNS -3.98% | SF-539 CNS -46.4% | M14 melanoma -11% | HCT-15 colon 8.56% | SNB-75 CNS -31.7% | SK-MEL-5 melanoma 6.7% | LOX IMVI melanoma 2.08%
inactive: K-562 leukemia 15% | MALME-3M melanoma 44.1% | SF-268 CNS 21.3% | UACC-257 melanoma 77.5% | HT29 colon 11% | SNB-19 CNS 23% | U251 CNS 17.6% | PC-3 prostate 15.8% | UACC-62 melanoma 21.4% | SK-MEL-28 melanoma 36.2%

COc1ccc(Nc2ncc(Br)c(NCCCNC(=O)C3CCC3)n2)cc1
active: MDA-MB-231 breast -25.7% | RXF 393 renal -41.2% | SF-539 CNS 2.94% | SNB-75 CNS -4.95% | LOX IMVI melanoma 4.32%
inactive: DU-145 prostate 38.9% | K-562 leukemia 23% | MALME-3M melanoma 77.7% | SF-268 CNS 23.4% | SF-295 CNS 30.9% | UACC-257 melanoma 74.3% | M14 melanoma 55.2% | HCT-15 colon 21.7% | HT29 colon 31% | SNB-19 CNS 33.1% | U251 CNS 19.8% | PC-3 prostate 39.2% | SK-MEL-5 melanoma 44.2% | UACC-62 melanoma 56.6% | SK-MEL-28 melanoma 54.7%

COc1ccc(C2CC(c3ccccc3)=NN2c2nc(C)c(C(C)=O)s2)cc1 (stereo not given)
inactive: DU-145 prostate 102% | K-562 leukemia 95% | MALME-3M melanoma 95.2% | MDA-MB-231 breast 96.6% | RXF 393 renal 94.1% | SF-268 CNS 91.3% | SF-295 CNS 99% | SF-539 CNS 94.3% | UACC-257 melanoma 102% | M14 melanoma 97.3% | HCT-15 colon 98.7% | HT29 colon 102% | SNB-75 CNS 90.2% | SNB-19 CNS 99.3% | U251 CNS 100% | PC-3 prostate 97% | SK-MEL-5 melanoma 103% | UACC-62 melanoma 91.5% | LOX IMVI melanoma 94.6% | SK-MEL-28 melanoma 112%
